Measured values taken from PubChem BioAssay AID463190 (Sanford-Burnham Center for Chemical Genomics, 2010).
Hit rate of the full screen: of about 330,000 compounds, about 7,300 (2.2%) were called active.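 How the source made its calls: active means inhibition of at least 40%; inactive means the rest.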 This excerpt belongs to a sample that is enriched for actives.

Assay: growth inhibition of tim10-1 ts yeast – luminescence, uHTS, primary screen (AID 463190);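 further: mutant grown at 25 °C; 0% = DMSO wells with yeast and 100% = wells holding no yeast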
Settings: S. cerevisiae tim10-1 ts strain growth, BacTiter-Glo, 24 h; at 20 µM; hits give high values
In the case of `Cc1cc(Nc2ccccc2)n(CCC#N)n1`, the inhibition is reported as -11.5% (inactive). With `CN(CC(=O)Nc1c(Cl)cccc1Cl)C(=O)c1ccncc1` the inhibition was 1.02% (inactive). In the case of `CC(C)(C)NC(=O)NC(=O)COC(=O)C1(C)CC1(Cl)Cl` (stereo not given), the inhibition is reported as 21.3% (inactive). In the case of `CC1CCCCN1CC(=O)NCc1ccc2c(c1)OCO2` (stereo not given), the inhibition is reported as 4.67% (inactive). In the case of `CN1CCN(S(=O)(=O)c2ccc(N3CCN(S(=O)(=O)c4cccs4)CC3)nc2)CC1`, the inhibition is reported as -3.27% (inactive). With `Cc1ccc(C(=O)CCC(=O)N(C)CC(=O)Nc2c(Cl)cccc2Cl)cc1` the inhibition was 97.9% (active). In the case of `O=C(CN1CCN(C(=S)NC2CCCC2)CC1)Nc1ccc(Oc2ccccc2)cc1`, the inhibition is reported as 12.6% (inactive). With `COc1cc(C(=O)OCC(=O)NC(C)CCc2ccccc2)cc(OC)c1OC` (stereo not given) the inhibition was 13.5% (inactive). With `COc1ccccc1Nc1nc(N)nc(CSC(=S)N2CCOCC2)n1` the inhibition was 23.3% (inactive). In the case of `CCCCC[C@H]1CN(C2CCCCC2)C(=O)[C@@H]1CC(=O)NCc1ccc(OC)cc1`, the inhibition is reported as 17.9% (inactive). For `CCN(CC)C(=O)c1sc2nc(-c3ccccc3)ccc2c1N`, the inhibition was 21% (inactive). For `COc1cccc(NC(=O)CN2CCN(CC(=O)Nc3ccccc3Cl)CC2)c1`, the inhibition was 19.6% (inactive). In the case of `CC(CNS(=O)(=O)c1ccc(Br)cc1)CN(C)C` (stereo not given), the inhibition is reported as 6.17% (inactive). In the case of `COc1cc(Cl)c(C)cc1NC(=O)CSc1nnc(-c2cccnc2)n1Cc1ccco1`, the inhibition is reported as 22.4% (inactive). In the case of `Cc1cc(/C=C(/C#N)C(=O)Nc2ccc(Cl)cc2)c(C)n1-c1cccnc1`, the inhibition is reported as 20.6% (inactive). In the case of `CCC(NC(=O)c1ccccc1NC(=O)c1ccccc1)C(=O)NNC(=O)CSc1nc2ccccc2o1` (stereo not given), the inhibition is reported as 11% (inactive). For `Cc1nc(-c2ccc(Cl)cc2)sc1C(=O)CBr`, the inhibition was 50.9% (active). With `C#CC(CCN1CCCCC1)(OC)c1ccccc1` (stereo not given) the inhibition was 7.91% (inactive). In the case of `O=C1C2(c3ccccc3)CN(CCCO)CC1(c1ccccc1)CN(CCCO)C2`, the inhibition is reported as 13.9% (inactive). In the case of `CCOc1ccccc1N1CCN(C(=O)c2ccc3[nH]c(C)c(C)c3c2)CC1`, the inhibition is reported as 48.8% (active). In the case of `COc1ccc(NC(=O)C2C3CCC(O3)C2C(=O)O)cc1OC` (stereo not given), the inhibition is reported as -1.54% (inactive). With `Cc1ccc(-c2cn3cc(C)ccc3n2)cc1` the inhibition was 51.8% (active). For `COC(C[C@H](O)CC(=O)[C@@H](C)OCc1ccccc1)OC`, the inhibition was 7.97% (inactive). In the case of `Cn1nc(C(F)(F)F)c(C(=O)Nc2cccc(C(F)(F)F)c2)c1SCc1ccc(Cl)cc1`, the inhibition is reported as 36% (inactive). For `O=C(O)C1C2C=CC(C2)C1C(=O)NCc1ccccc1` (stereo not given), the inhibition was -21.1% (inactive).
